Compound activity as filed in PubChem.
Pf Dd2 inh – blocks in vitro growth of P. falciparum Dd2 | Potency, µM (series often up to 28.9 µM), without a hit: at the top dose activity, negative = inhibition, usual class: inhibitors | AID 1347417 | P. falciparum Dd2 growth, SYBR Green, 72 h | 120,000 tested, 4.3% active; active = well fitted inhibition curve with a large enough effect;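 also: plate controls were DMSO vehicle for no effect and reference drug for full effect; nearly all actives have a fitted effect of over 65% in size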
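Infected erythrocytes (Dd2, 0.3% parasitemia, 2.5% hematocrit final) are added to compound in RPMI-1640/Albumax II medium, grown 72 h at 37C in low oxygen, then lysed with saponin/Triton-X containing SYBR Green and read by fluorescence.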
* = called active by the depositor; i = inactive; [ ] = remark or other dose. The sample as a whole holds a higher share of hits than the screen did. Potency is read from the fitted curve at half-maximal effect.

SMILES | Pf Dd2 inh
Cc1ccc(S(=O)(=O)N2C[C@@H](C(N)=O)[C@H](C3CCN(C)CC3)C2)cc1Cl | -4%
COC(=O)C[C@@H]1CCN(C(=O)COc2ccccc2)C[C@@H]1CC1=NCCc2cc(OC)c(OC)cc21 | i
Cc1ccc(NC(=O)Cn2c(=O)n(-c3ccccc3)c(=O)c3ccc(C(=O)NCc4ccc5c(c4)OCO5)cc32)cc1 | -8%
O=C(COc1cccc(-c2nnc3n2CCCC3)c1)Nc1ccc(Cl)cc1F | -29%
O=C(Nc1ccc2nc(SCC(=O)N3CCOCC3)sc2c1)c1cccc(Br)c1 | -6%
CCCC1c2nccn2CCCN1C(=O)c1cccn1C (centres undefined) | 29%
CC(=O)N1CCN(C(=O)C[C@@H]2C[C@@H](C(C)C)[C@H](CC#N)C=C2C)CC1 | -10%[44.1 µM]
OC1CCOC2(CCN(Cc3ccncc3)CC2)C1 (centres undefined) | 6%
CC1=C[C@@H](CNC(=O)c2cccnc2)[C@H](C(C)C)C[C@H]1CC(=O)N1CCN(C)CC1 | i
COCC(=O)N1CCc2cc(OC)c(OC)cc2C1COc1ccc2c(C)cc(=O)oc2c1 (centres undefined) | 11%
CCc1nnc2ccc(NCc3ccc(F)cc3)nn12 | 7.1µM*
Cc1ccc(-n2cc3c(c2-c2ccccc2Br)c(=O)n(C)c(=O)n3C)cc1N | 13µM*
CS(=O)(=O)c1ccc(OC[C@H]2C[C@@H](NCc3ccc(F)cc3)[C@H](O)[C@@H]2O)cc1 | -22%
CN(Cc1cccnc1)C1CN(C(=O)C2CCC2)C1 | -8%
CCN(CC)c1cc2c(cc1F)c(=O)c(S(=O)(=O)c1ccccc1)cn2C | -23%
CCn1c(C)c(C)c2cc(C(=O)NCCCN3CCCCC3)ccc21 | i
Cc1noc(C)c1-c1cc2cc(C(C)C)oc2c(-c2c(C)noc2C)n1 | -21%[44.1 µM]
O=C(CC1CCN(C(=O)NC2CCCCC2)C1)NCc1ccccc1 (centres undefined) | 10%
Cc1ccccc1-n1c(/C=C/c2ccccc2F)nc2ccccc2c1=O | 10µM*
Cn1c(CO[C@H]2CN(C(=O)Nc3ccccc3)C[C@H]2F)nc2ccccc21 | -10%[44.1 µM]
Cn1c(Cn2ccnc2)nnc1C1CC(NC(=O)c2ccsc2)C1 (centres undefined) | -9%
Cc1noc(C2CC3(CCN(C(=O)CCc4c(C)nn(C)c4C)CC3)CN2C)n1 (centres undefined) | -3%
O=C(O)C[C@@H]1CCN(C(=O)C2CC2)C[C@@H]1CCN1CCN(c2ccc(F)cc2)CC1 | -1%[44.1 µM]
O=C(N[C@H](c1ccccn1)C1CC(O)C1)c1ccc2c(c1)ncn2CCO (some centres undefined) | -4%
O=C(NCc1ccccn1)c1c(OCC2CC2)cc(=O)n2c1CCCCC2 | 12%
SMILES | Pf Dd2 inh
O=C(c1ccccn1)N1CCn2c(nn(-c3ccc(Cl)cc3)c2=O)C1 | 9%
O=C1c2ccccc2-c2onc3c(Br)cc(NC4CCCCC4)c1c23 | -4%
Cc1cccc(CN2CCc3nc(N4CCN(c5ccccn5)CC4)ncc3C2)c1 | i
Cc1ccc(NC(=O)c2nc(S(C)(=O)=O)ncc2N(Cc2ccc(C(C)(C)C)cc2)Cc2ccco2)cc1C | 7.1µM*
COc1ccccc1CCNC(=O)C1CCN(c2nnc(C)c3c(C)n(-c4ccc(C)cc4)nc23)CC1 | 6.3µM*
COC(=O)c1ccc2nc(C[C@@H]3C[C@@H](C(C)C)[C@H](CNC(=O)[C@@H]4CCCC[C@@H]4C(=O)O)C=C3C)[nH]c2c1 | -13%
CC1=C[C@@H](CN2CCC(C(N)=O)CC2)[C@H](C(C)C)C[C@H]1Cc1nnc(-c2cccnc2)o1 | i
COc1ccc(F)c(CN2CCCC3(CCN(C(=O)c4ccsc4)C3)C2)c1 (centres undefined) | 8%
O=C(NCc1nnc2c(-c3nc(C4CC4)no3)cccn12)C1CCCC1 | i
CC(C)CN1C(=O)CCc2cc(NC(=O)c3ccc(N(C)C)cc3)ccc21 | -25%
Cc1cccc(CC(=O)N2CCc3c(nc4cc[nH]n4c3=O)C2)c1 | -13%
CC(C)C[C@@H]1N[C@H](C(=O)NCCCn2ccnc2)Cc2c[nH]c3cccc1c23 | 8.9µM*
Cc1ccc(C)c(N2CCN(C(=O)CCS(=O)(=O)c3cc(Br)cc4c3N(C(=O)C3CC3)CC4)CC2)c1 | 11µM*
O=[N+]([O-])c1ccc(Cl)nc1N1CC2CCC(C1)N2CC(F)(F)F | -24%
Cc1nc(-c2c3n(c(=O)n(CC#N)c2=O)CCCCC3)no1 | 32%
CC(=O)N1Cc2ccccc2NC(=O)C12CCNC2 (centres undefined) | 18%[44.1 µM]
CCOC(=O)c1c(C)[nH]c(C)c1S(=O)(=O)N(C)CC(=O)N1CCN(c2ccc(Cl)cc2)CC1 | i
CCN1C(C(=O)c2ccccc2)=C(NC(=O)c2ccc(Cl)cc2)c2ccccc2S1(=O)=O | 13µM*
Fc1ccccc1CCC1CCCN(c2nnnn2-c2ccccc2)C1 (centres undefined) | -16%
CCN(CC)C(=O)CN1C(=O)NC(c2ccccc2OC)C2=C1COC2=O (centres undefined) | -8%
COc1ccc(-c2nn(-c3ccccc3)cc2CN2CCCC(CO)C2)c(F)c1 (centres undefined) | 8.9µM*
